Laboratory results taken from PubChem BioAssay (Tox21).
Calls of active or inactive are those of the source. Entries that show only a call come without a potency. Calls come from the whole dose curve; as a rule, active = well fitted activation curve with a large enough effect in the repeat runs; inconclusive = weak or mixed curves; inactive = flat fitted curve, though single readings scatter.

Assay: A CellTox Green Cytotoxicity Assay to monitor cytotoxicity in HEK293 cells - 0 hour (AID 1224869); note: nearly all actives have a fitted effect of over 50% in size
Settings: CellTox Green fluorescence; series mostly up to 76.8 µM
Description: National Center for Advancing Translational Sciences [NCATS]
NIH Chemical Genomics Center [NCGC]
U.S. Environmental Protection Agency [EPA]
National Institutes of Environmental Health Sciences [NIEHS]
National Toxicology Program [NTP]
Cell-based models are critical for drug discovery. Determining the natural cytotoxic effects resulting from test compounds is an essential research activity. A CellTox Green Cytotoxicity Assay to monitor cytotoxicity in real time of continues cell culture during 40 hours of the compound treatment was used to screen Tox21 10K library compounds in Hek293 cells. CellTox Green Cytotoxicity Assay is a nonlytic, homogeneous, biofluorescent method to measure cytotoxicity in cell culture after experimental manipulation. The assay system uses a proprietary asymmetric cyanine dye that is excluded from viable cells but preferentially stains the dead cell's DNA. […] Viable cells produce no appreciable increases in fluorescence. Therefore, the fluorescence signal produced by the binding interaction with dead cell DNA is proportional to cytotoxicity.
The mixture of Hek293 cell suspension and reagents were dispensed at 600cells/6 ul/well in 1536-well tissue culture treated black solid bottom plates using a Multidrop dispenser. After the assay plates were incubated at a 37 C/5% CO2 incubator for 5 hours, 23 nL of compounds dissolved in DMSO, positive and negative controls was transferred to the assay plate by a pintool work station. The plates were incubated at 37 C for 40 hours. The fluorescence intensity were measured at 0h, 8h, 16h, 24h, 32h and 40h time points using ViewLux plate reader during compound treatment.

Structure (SMILES)	Potency	cytotoxicity
CCCCNc1ccc(C(=O)OCCOCCOCCOCCOCCOCCOCCOCCOCCOC)cc1	inactive	–
COc1cc2c(cc1OC)C(C(C(=O)N(CCc1ccc(OC)c(OC)c1OC)CCc1ccc(OC)c(OC)c1OC)c1ccccc1)=NCC2 (stereo not given)	inactive	–
O=C(O)c1nc(Cl)c(Cl)c(Cl)c1Cl	inactive	–
Clc1ccc(Cn2c(CN3CCCC3)nc3ccccc32)cc1	inactive	–
O=C(OCCc1ccccc1)c1ccccc1	inactive	–
CCCCCCCC#N	inactive	–
O=P(O)(OCc1ccccc1)OCc1ccccc1	inactive	–
COc1cc2nc(Cl)nc(N)c2cc1OC	inactive	–
COC(C)(C)CCO	inactive	–
CN(Cc1ccc(C(C)(C)C)cc1)Cc1cccc2ccccc12	inactive	–
CCO[C@H](Cc1ccc(OCCc2ccc(OS(C)(=O)=O)cc2)cc1)C(=O)O	inactive	–
O=[N+]([O-])c1cccc(S(=O)(=O)O)c1	inactive	–
O=C(Cl)c1cc(C(=O)Cl)cc(C(=O)Cl)c1	inactive	–
COc1cc(C(=O)OCCCN2CCCN(CCCOC(=O)c3cc(OC)c(OC)c(OC)c3)CC2)cc(OC)c1OC	inactive	–
COc1ccc(C)cc1[N+](=O)[O-]	inactive	–
O=CC1CC=CCC1 (stereo not given)	inactive	–
c1ccc(C(O[C@H]2CCCN(CCc3ccc4c(c3)OCO4)C2)c2ccccc2)cc1	inactive	–
C=C1[C@H]2CC[C@@H]3[C@H]2C(C)(C)CCC[C@]13C	inactive	–
CCn1cc(C(=O)O)c(=O)c2cnc(N3CCNCC3)nc21	inactive	–
CCCCC(CC)COC(=O)COc1ccc(Cl)cc1Cl (stereo not given)	inactive	–

Structure (SMILES)	Potency	cytotoxicity
CCOC(=O)Cc1cccc2ccccc12	inactive	–
Nc1ccc(N)c2c1C(=O)c1ccccc1C2=O	inactive	–
CC(=O)c1cccc([N+](=O)[O-])c1	inactive	–
NCC(=O)O	–	-0.777% [at 15.8 µM] (inactive)
CC(=O)[O][Al]	inactive	–
CC[N+](C)(CC)CCOC(=O)C(O)(c1ccccc1)C1CCCCC1 (stereo not given)	inactive	–
CCCCCCCCCCCCCCOS(=O)(=O)O	inactive	–
O=C(O)C1(C(=O)Nc2ccc(Cl)cc2Cl)CC1	inactive	–
CN1Cc2cc(C(=O)N3CCC(C4CCNCC4)CC3)ccc2NC(CC(=O)O)C1=O (stereo not given)	inactive	–
CCCCCCCCCCCCN1CCCCCC1=O	inactive	–
CCc1cc(C2=C(C(=O)O)N(c3ccccc3C(F)(F)F)S(=O)(=O)c3ccccc32)cc2c1OCO2	inactive	–
O=[N+]([O-])c1ccc(NCCO)c(OCCO)c1	inactive	–
CC(C)Cc1ccc(C(C)C(=O)OCc2ccccn2)cc1 (stereo not given)	inactive	–
COc1ccnc(CS(=O)c2nc3ccc(OC(F)F)cc3[nH]2)c1OC (stereo not given)	inactive	–
O=C(NCC1CN(c2ccc(N3CCOCC3=O)cc2)C(=O)O1)c1ccc(Cl)s1 (stereo not given)	inactive	–
CCOc1ccc(N)c([N+](=O)[O-])c1	inactive	–
CCCCCCCN	inactive	–
COc1ccc(C(=O)N2CCN(CC(=O)N3CCOCC3)CC2)cc1	inactive	–
CCOC(=O)c1cccnc1	inactive	–
CCOC(=O)C(F)(F)F	inactive	–
